# Measured values published in PubChem BioAssay (Tox21).
# A number with no mark means an inactive call. Calls of active or inactive are those of the source. The call rests on the fitted dose curve; in most records, active means well fitted curve in the direction sought with a large enough effect in the repeat runs; inconclusive means weak or mixed curves; inactive means flat fitted curve, though single readings scatter.
# Assay: qHTS assay to test for compound auto fluorescence at 590 nm (red) in HEK293 cells (AID 720679)
# Details: red autofluorescence 540/590 nm; series mostly up to 91.3 µM; fluorescence, % of fluorescent control: at the top concentration
# Source text: National Center for Advancing Translational Sciences [NCATS]
# NIH Chemical Genomics Center [NCGC]
# U.S. Environmental Protection Agency [EPA]
# National Institutes of Environmental Health Sciences [NIEHS]
# National Toxicology Program [NTP]
# U.S. Food and Drug Administration [FDA]
# Compound auto fluorescence often interferes with screening of the compound library against various biological targets and signaling pathways. Some of these compounds may have fluorophoric properties. Such properties may interfere with the assay outputs resulting in false positives and/or negatives. To decrease such complications and ensure the compound activities are relevant in terms of biological response, the Tox21 10K compound library was screened for auto fluorescence.
# From the fluorophores used as reporter signals in our screening assays, the auto fluorescence equivalencies of compounds against three fluorophores have been evaluated: Triamterene, Fluorescein and Rose Bengal sodium for blue, green and red fluorescence, respectively. The fluorescence intensities were measured using Excitation/Emission wavelengths at 405/460nm, 485/535nm and 540/590nm for blue, green and red labels, respectively. This assay includes the red fluorescence data.
# Tox21 Assay Protocol Summary:
# 2,000 HEK293 cells in 5 uL of culture medium containing 10% dialyzed FBS per well were dispensed into black wall/clear bottom 1536-well plates using a Multidrop Combi Dispenser (Thermo Scientific). The assay plates were incubated for 4-5 hr at 37C to allow cell attachment to the well bottom, followed by the transfer of 23 nL compound or DMSO vehicle by a pintool work station (Kalypsys, San Diego, CA). After the assay plates were incubated overnight at 37C and 5% CO2, fluorescence intensities in the assay plates were measured by an Envision (PerkinElmer, Shelton, CT) plate reader using three labels for measuring blue, green and red fluorescence at […] 460, 535 and 590nm respectively.
# On the % scale 0 is the no-effect control and ±100 the full control effect.
SMILES,outcome,"fluorescence, % of fluorescent control"
CC(=O)Nc1ccc(C(=O)CCl)cc1,inactive,–
CC(C)(C)NCC(O)c1cc(O)cc(O)c1 (stereo not given),–,0.131% [at 46 µM]
O=C(O)c1cn(-c2ccc(F)cc2)c2cc(N3CCNCC3)c(F)cc2c1=O,–,-0.198% [at 46 µM]
CCCCCCCCCCCCCCCCCl,–,0.199% [at 18.6 µM]
CC[C@@H](N)CO,–,0.0796% [at 95.7 µM]
C=CS(=O)(=O)O,inactive,–
O=S(=O)(O)c1ccc2nc(-c3ccccc3)[nH]c2c1,inactive,–
Nc1cc(Cl)c(-c2cc(Cl)c(N)cc2Cl)cc1Cl,inactive,–
CCC(C)(C)C(=O)O[C@H]1C[C@@H](C)C=C2C=C[C@H](C)[C@H](CC[C@@H]3C[C@@H](O)CC(=O)O3)[C@H]21,inactive,–
NCCCCCC(=O)O,–,0.0137% [at 18.6 µM]
Cc1cccc2n[nH]nc12,inactive,–
O=Cc1ccc(Cl)cc1,–,0.0916%
CCN(CC)C(=O)Nc1ccc(OCC(O)CNC(C)(C)C)c(C(C)=O)c1 (stereo not given),–,0.687% [at 46 µM]
COc1cc(C(=S)N2CCOCC2)ccc1O,–,-0.0569% [at 46 µM]
CCN(CC)C(=S)SSC(=S)N(CC)CC,inactive,–
COC(=O)[C@H]1[C@H]2C[C@@H]3c4[nH]c5cc(OC)ccc5c4CCN3C[C@H]2C[C@@H](OC(=O)c2cc(OC)c(OC)c(OC)c2)[C@@H]1OC,inactive,–
C=C(C)C1CC=C(C)C(OC(C)=O)C1 (stereo not given),inactive,–
Oc1ccc(Cl)cc1Cc1cc(Cl)ccc1O,inactive,–
O=C(Nc1ccccc1SSc1ccccc1NC(=O)c1ccccc1)c1ccccc1,inactive,–
Cc1scc2c1N(C(=O)CN1CCN(C)CC1)c1ccccc1NC2=O,–,0.0478% [at 46 µM]

SMILES,outcome,"fluorescence, % of fluorescent control"
CC(=O)CC(C)=O,–,0.0627% [at 95.7 µM]
c1ccc2c(c1)CCCC2C1=NCCN1 (stereo not given),–,-0.0696% [at 46 µM]
CNC1(C)C2CCC(C2)C1(C)C (stereo not given),–,0.496% [at 46 µM]
CC1COC(=O)O1 (stereo not given),inactive,–
CCCCCCCCCCCC[N+](C)(C)C,inactive,–
c1cnc2cc3c(cc2n1)C1CNCC3C1,–,-0.0833% [at 95.7 µM]
CCn1cc(C(=O)O)c(=O)c2cc(F)c(N3CCNC(C)C3)c(F)c21 (stereo not given),inactive,–
CCCCCCCCCCCCCC[P+](CCCC)(CCCC)CCCC,inactive,–
CC1COc2c(N3CCN(C)CC3)c(F)cc3c(=O)c(C(=O)O)cn1c23 (stereo not given),–,-0.139% [at 46 µM]
CC(=O)OCC1=C(C(=O)O)N2C(=O)[C@@H](NC(=O)Cc3cccs3)[C@H]2SC1,–,0.227% [at 46 µM]
C=C(C)C(=O)O,inactive,–
C=CC(=O)OCCCCCCCC,–,-0.972%
CCC(C)(Oc1ccc(C2(c3ccc(OC(C)(CC)C(=O)O)cc3)CCCCC2)cc1)C(=O)O (stereo not given),–,-0.634% [at 46 µM]
C[N+]1([O-])CCOCC1,–,-0.0183%
CCCCN(CCO)CCCC,–,0.287% [at 95.7 µM]
Cc1occc(=O)c1OC(=O)C(C)C,–,-0.333%
O=C(O)CP(=O)(O)O,–,0.125% [at 46 µM]
CC1=C(C=O)C(C)(C)CC=C1,–,0.3% [at 95.7 µM]
COc1ccc(Cc2cnc(N)nc2N)cc1OC,–,-0.777% [at 46 µM]
Cc1cc(Cc2cc(C)cc(C(C)(C)C)c2O)c(O)c(C(C)(C)C)c1,inactive,–
